ELG1 genotox: qHTS screen for small molecules that induce genotoxicity in human embryonic kidney (HEK293T) cells expressing luciferase-tagged ELG1; HEK293T ELG1-luciferase reporter, luminescence, 16 h; Potency, µM (titrated, usually from 46 µM), without a hit: top-dose activity change, positive = activation, actives largely listed as activators; 330,000 tested, 1.3% active; AID 504466, 2011; note: % of control where 0% means no effect; nearly all actives have a fitted effect of over 60% in size
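Quantitative HTS format in 1536-well plates. HEK293T ELG1-luciferase reporter cells receive test compound and are incubated 16 hr at 37 °C, 5% CO2; ONE-Glo added, 30 min room temperature, then luminescence read.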
FLuc modulator: qHTS profiling assay for firefly luciferase inhibitor/activator using purifed enzyme and Km concentrations of substrates (counterscreen for miR-21 project); purified FLuc, Km substrates, luminescence inhibition; Potency, µM (series often up to 57.5 µM), without a hit: at the top dose activity change, negative = inhibition, usual class: inhibitors; 360,000 tested, 6.9% active; AID 588342, 2011;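 note: plate controls were vehicle for no effect and reference inhibitor for full effect; nearly all actives have a fitted effect of over 55% in size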
Target sequence (P08659 whole entry, looked up): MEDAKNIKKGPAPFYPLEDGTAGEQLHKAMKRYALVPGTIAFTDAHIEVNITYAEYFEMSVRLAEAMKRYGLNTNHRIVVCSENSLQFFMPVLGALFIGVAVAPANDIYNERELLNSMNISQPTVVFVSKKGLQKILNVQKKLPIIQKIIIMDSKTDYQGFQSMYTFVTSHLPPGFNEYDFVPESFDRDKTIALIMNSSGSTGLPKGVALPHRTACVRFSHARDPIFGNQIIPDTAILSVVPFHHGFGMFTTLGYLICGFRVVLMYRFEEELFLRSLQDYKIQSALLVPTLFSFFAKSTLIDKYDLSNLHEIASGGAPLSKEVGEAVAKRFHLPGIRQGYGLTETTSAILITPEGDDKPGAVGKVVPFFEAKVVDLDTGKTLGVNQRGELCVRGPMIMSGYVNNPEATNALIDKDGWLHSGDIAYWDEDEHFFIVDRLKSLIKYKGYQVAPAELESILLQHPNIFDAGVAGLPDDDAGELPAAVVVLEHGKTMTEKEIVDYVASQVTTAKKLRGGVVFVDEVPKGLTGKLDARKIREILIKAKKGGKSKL
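Biochemical qHTS of compounds, final roughly 60 µM downward over six points, against 10 nM purified firefly luciferase using Km concentrations of substrates (10 uM D-luciferin, 10 uM ATP) in Tris acetate pH 7.5 buffer; luminescence output.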
NPC1 promoter act: qHTS Assay for NPC1 Promoter Activators; Huh7 NPC1 promoter luciferase reporter, 24 h; Potency, µM (doses to about 9.22 µM), for inactives: at the top dose activation, most hits filed as activators; 320,000 tested, 2.4% active; note: % of control where 0% means no effect; nearly all actives have a fitted effect of over 60% in size
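Quantitative HTS used a cell-based reporter: Huh7 cells stably bearing the NPC1 promoter upstream of luciferase were treated with compounds for 24 h, and promoter activation was read as luminescence.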
ELG1 DNA repair: qHTS screen for small molecules that inhibit ELG1-dependent DNA repair in human embryonic kidney (HEK293T) cells expressing luciferase-tagged ELG1; Potency, µM (titrated, usually from 46.1 µM), for inactives: top-dose activity change, negative = inhibition, most hits filed as inhibitors; HEK293T ELG1-luciferase reporter, luminescence, 16 h; DNA damage induced by 5-fluorouridine; AID 504467, 2011; 330,000 tested, 2.3% active; note: % is set by controls: 0 for no effect and ±100 for the full control effect; nearly all actives have a fitted effect of over 55% in size
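Step one: seed 2,000 cells per well. Step two: pin-transfer compound or DMSO alongside 5-fluorouridine. Step three: incubate 16 hr, 37 °C, 5% CO2. Step four: add ONE-Glo, wait 30 min, read luminescence.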
Rab9 promoter act: qHTS Assay for Rab9 Promoter Activators | Huh7 Rab9 promoter-luciferase reporter, luminescence, 24 h | Potency, µM (titrated, usually from 9.22 µM), for inactives: at the top dose activation, negative = inhibition, actives largely listed as activators | 320,000 tested, 2.8% active | AID 485297, 2010; note: % of control where 0% means no effect; nearly all actives have a fitted effect of over 60% in size
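Huh7 cells stably carrying Rab9 promoter–luciferase reporter, plated 1500 cells/well, compound added after 2 h and incubated 24 h at 37 °C; luciferase luminescence then read after 10 min with detection reagent.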
SMN2 splice up: qHTS Assay for Enhancers of SMN2 Splice Variant Expression. Potency, µM (titrated, usually from 46.1 µM), without a hit: at the top dose activity change, positive = activation, hits mostly activators. 210,000 tested, 2.8% active. AID 1458, 2008. HEK293 SMN2-luciferase splicing reporter, luminescence, 30-36 h; note: % of control where 0% means no effect; nearly all actives have a fitted effect of over 55% in size
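qHTS luciferase splicing reporter: luminescence rises when SMN2 exon 7 is included in transfected HEK293 cells. Compound exposure lasted 30-36 h at 37C, with 4.5 mM final sodium butyrate as control, followed by a ONE-Glo read.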
The depositor's hits bear a star; ? = inconclusive; . = not tested or not shown; ! = repeats disagree; [ ] = remark or other dose. A selection: hits, their analogues and other compounds. The true share with any hit is near 9.2%. Calls come from the whole dose curve; as a rule, active = well fitted curve in the direction sought with a large enough effect; inconclusive = small, poorly fitted or top-dose-only effect, or another doubt; inactive = no such curve, though single readings can be large; an effect the other way counts as inactive or inconclusive. Potency is the fitted concentration of half-maximal effect.

SMILES	ELG1 genotox	FLuc modulator	NPC1 promoter act	ELG1 DNA repair	Rab9 promoter act	SMN2 splice up
Cc1cc(=O)n(CC(=O)N2CCCCC2)c2c1c(C)nn2C	.	1%	.	.	.	.
COc1ccc(C(=O)N2CC(=O)Nc3ccc(F)cc3C2c2ccc(F)cc2)c(OC)c1 (centres undefined)	.	1%	.	.	.	6%
O=C(NCc1ccco1)c1cnn2c(C(F)(F)F)cc(-c3ccccc3)nc12	-1%	-1%	0%	?	-2%	-6%
Cc1ccccc1Nc1nc(N)nc(COC(=O)c2cccn2C)n1	16µM*	17µM*	3.5µM*	?	?	11µM*
COc1ccccc1/C=C/C=N/NC(=O)c1ccco1	?	17µM*	?	?	?	.
COc1ccc(-c2nn(CCC(=O)O)cc2CCC(=O)O)cc1	1%	-1%	-1%	-6%	8%	-2%
CCCCNC(=O)c1nn(-c2ccc(C)cc2)c(=O)n(C)c1=O	.	-1%	.	.	.	.
COc1cccc(C(=O)N=c2sc3c(C)ccc(OC)c3n2C)c1	0.65µM*	0.67µM*	0.71µM*	?	0.71µM*	2.8µM*
Cc1cc(F)ccc1S(=O)(=O)NCC(c1ccco1)S(=O)(=O)c1cccs1 (centres undefined)	.	1%	.	.	.	.
COCCNc1ccc([N+](=O)[O-])cc1C(=O)NC1CCCc2ccccc21 (centres undefined)	-5%	1%	2%	-7%	3%	.
C=C(NC(=O)C(=C)NC(=O)c1csc(C2=NC3c4csc(n4)C4NC(=O)c5csc(n5)C(C(C)(O)C(C)O)NC(=O)C5CSC(=N5)C(=CC)NC(=O)C(C(C)O)NC(=O)c5csc(n5)C3(CC2)NC(=O)C(C)NC(=O)C(=C)NC(=O)C(C)NC(=O)C(C(C)CC)NC2C=Cc3c(C(C)O)cc(nc3C2O)C(=O)OC4C)n1)C(N)=O (centres undefined)	.	.	.	.	.	-35%
COc1ccc(Cl)cc1C(=O)N1CCN(Cc2ccc3c(c2)OCO3)CC1	-8%	-2%	0%	?	2%	.
Cn1c(SCc2cccc(F)c2)nnc1-c1cnccn1	?	-19%	?	?	?	.
CCCn1c(/N=C/c2ccccc2O)nc2ccccc21	2%	0%	-4%	2%	0%	-3%
C/C(=N/NC(=O)c1ccccn1)c1c[nH]c2ccccc12	10µM*	5.4µM*	2.2µM*	?	3.5µM*	.
O=C(N/N=C/c1cn(-c2cccs2)nc1-c1ccccc1)c1ccccc1Br	3%	6.7µM*	7%	?	8%	?
CCOc1ccc2nc(N3CCCC(C(=O)Nc4ccc(CC)cc4)C3)sc2c1 (centres undefined)	.	?	.	.	.	16%
Fc1cccc(-c2cc3nc(-c4ccccc4)cc(N4CCC5(CC4)OCCO5)n3n2)c1	-8%	4%	-5%	23µM*	-11%	-22%
CCN1C(=O)CC(N2CCN(c3ccc(C(=O)c4ccncc4)cc3)CC2)C1=O (centres undefined)	-22%	1%	7%	15µM*	-4%	-15%
CN(C)S(=O)(=O)c1ccc(Nc2ccc(-c3ccc4c(c3)OCCO4)nn2)cc1	3%	6.7µM*	-5%	26%	9%	2%
COc1cc(OC)c2cc(C(=O)N/N=C/c3ccccc3O)[nH]c2c1	?	-5%	-45%	-15%	-34%	.
C/C(=N\NC(=O)CN(c1ccccc1)S(C)(=O)=O)c1ccccc1O	-4%	-11%	-4%	16µM*	-3%	-2%
Cc1ccc(-c2nc3cc(NC(=O)C(C)C)ccc3o2)cc1	?	1.1µM*	0.35µM*	?	0.1µM*	0.56µM*
COc1ccc(-c2ccc(NC(=O)c3ccco3)cc2)nn1	?	1.2µM*	?	?	0.1µM*	.
O=C(NC1CCCCCCC1)NC1CCCCC1	?	17µM*	3.5µM*	?	4µM*	?
SMILES	ELG1 genotox	FLuc modulator	NPC1 promoter act	ELG1 DNA repair	Rab9 promoter act	SMN2 splice up
CC(=O)c1ccccc1NC(=O)c1ccc(N2CCCC2=O)cc1	?	7.6µM*	27%	16%	?	.
COC(=O)C1CCN(C(=O)c2cc(-c3ccco3)nc3ccccc23)CC1	0%	.	.	-11%	.	.
Cc1ccccc1Nc1sc(C(=O)c2ccc(F)cc2)c(N)c1C(=O)NCCc1ccccc1	.	-11%	.	.	.	.
Cc1ccc2c(c1)-c1nc(-c3ccc4c(c3)NC(=O)CO4)cc(-c3ccc(F)cc3)c1CO2	.	0%	.	.	.	2%
CCC1CN(C(=O)N2CCC(C(=O)NCCc3ccc(OC)cc3OC)CC2)c2cc(C)ccc2O1 (centres undefined)	.	-11%	.	.	.	.
CC(C)CN(C(=O)c1cccs1)C1CCS(=O)(=O)C1 (centres undefined)	3%	-2%	-1%	11%	1%	.
O=C(C1CCCCC1)N1CCN(c2nc(-c3ccc(F)cc3)cs2)CC1	-15%	?	-1%	21µM*	0%	-38%
Cc1cc(C2=NNC(=NC3CC3)SC2)c(C)n1Cc1ccco1	18%	0.12µM*	-34%	?	-50%	-70%
COc1cccc2cc(C(=O)Nc3ccc(CC(=O)O)cc3)c(=O)oc12	.	1.5µM*	.	.	.	-17%
COc1ccccc1-c1cc(C(=O)Nc2cc(OC)c(OC)c(OC)c2)no1	.	-19%	.	.	.	-32%
Cc1ccc(-c2noc(CN3C(C)CCCC3C)n2)cc1 (centres undefined)	21µM*	?	5%	22%	1%	-6%
O=C(CSc1ccc(Cl)cc1)N1N=CCC1c1ccccc1 (centres undefined)	0%	-14%	-3%	0%	3%	.
COc1cc(NC(=O)c2cnc(N)o2)cc(C(=O)Nc2cccc(C(F)(F)F)c2)c1	-13%	21µM*	-3%	15µM*	-6%	.
COc1ccc(-c2cc(C(=O)Nc3ccc(C(N)=O)cc3)c3ccccc3n2)cc1	7%	0.76µM*	?	?	?	.
O=C(CSc1ccc2nc(-c3ccccc3)cn2n1)NCC1CCCO1 (centres undefined)	10%	19µM*	?	?	?	.
O=C(COc1ccc([N+](=O)[O-])cc1)Nc1ccc2c(c1)CCC2	7%	-26%	5%	0%	14%	.
O=c1c(-c2ccccc2)n[nH]c2ccccc12	0%	9.5µM*	2.2µM*	?	3.5µM*	.
Cc1cnn(-c2nc(-c3ccccc3)cc(-c3ccccc3)n2)c1	-10%	1%	-10%	21µM*	-9%	.
COc1cccc(/C=C2\CCC(C3CCCC3)C2=O)c1OC (centres undefined)	?	1.1µM*	2.8µM*	?	4µM*	.

Assay outcomes as filed in PubChem BioAssay.
